# Molecular target: S100A4
# Assay: pooled miR-30 sensor sort-seq; sequence = guide strand
# Conditions: shRNA
# Note: reference of the scale not given here.
row,Sequence,sensor-assay potency score (higher = more potent)
1,TTACACATCATGGCGATGCAGG,-0.526
2,TTTATTGAACTTGCTCAGCATC,-1.33
3,TTGAACTTGTCACCCTCTTTGC,-0.681
4,TAGTTCTGACTTGTTGAGCTTG,-0.701
5,TGACTTGTTGAGCTTGAACTTG,-1.01
6,TTGAGCTTGAACTTGTCACCCT,0.789
7,TTCGTTACACATCATGGCGATG,-1.19
8,TTGCTCAGCATCAAGCACGTGT,-0.253
9,TTGTTGAGCTTGAACTTGTCAC,-0.424
10,TGAGCTTGAACTTGTCACCCTC,0.664
11,TACTCTTGGAAGTCCACCTCGT,0.392
12,TCAGCTTCTGGAAAGCAGCTTC,0.395

# Molecular target: S100P
# Assay: as above
# Conditions: shRNA
row,Sequence,sensor-assay potency score (higher = more potent)
1,TGGTAGCTCCTTCTCCATCAGC,-1.75
2,AAGACGTCTATGATCATGCCCA,0.0811
3,TACATGAGCAGGCTCAGCCTAG,-0.833
4,TTGCCAACAAACACTTTTGGGA,-0.0452
5,TAATCAGAGGTACATGAGCAGG,-1.43
6,TACTTGTGACAGGCAGACGTGA,-0.639
7,TTCCACTCTGCAGGAAGCCTGG,-1.03
